Screening results as filed in PubChem BioAssay.
The sample as a whole holds a higher share of hits than the screen did.
DUX4 inh = blocks DUX4-driven transcriptional activation | 293T-iDUX4 ZSCAN4-Gaussia luciferase reporter, 24 h; active compounds read low | activity change, negative = inhibition, % (concentration not given with the values) | 37,000 tested, 0.8% active;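 active means mean inhibition of at least 10% in the main channel, exceeding the control channel by a set limit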
Hits are given with their value; n = inactive; ! = not confirmed by another sample.

SMILES	DUX4 inh
COC(=O)[C@@H]1[C@@H](CO)[C@@H]2Cn3c(ccc(C4=CCCCC4)c3=O)[C@H]1N2C(=O)CC1CC1	n
C/C=C/c1ccc(C2[C@@H]3CN(Cc4ccccn4)C[C@H]2N3)cc1 (some centres not stated)	n
C/C=C/c1ccc(C2[C@@H]3CN(C(=O)C4CCCC4)C[C@H]2N3)cc1 (some centres not stated)	n
CCCN1[C@@H]2Cn3c(ccc(-c4ccccc4)c3=O)[C@H]1[C@@H](C(=O)OC)[C@@H]2CO	n
COC(=O)C[C@@H]1CC[C@H]2NC[C@@H](O)COC[C@@H]2O1	n
C/C=C/c1ccc(C2[C@@H]3CN(C(C)=O)C[C@H]2N3)cc1 (some centres not stated)	-21.3!
O=C(Cc1ccncc1)N1CCCCN2[C@H](C1)[C@H](c1ccc(C#Cc3ccccc3F)cc1)[C@@H]2CO	-62.7
O=C(Cc1ccccc1)N1CCCCN2[C@H](CO)[C@@H](c3ccc(C#CC4(O)CCCC4)cc3)[C@H]2C1	n
CCC(=O)N1[C@@H]2c3ccc(-c4cccc(F)c4)c(=O)n3C[C@H]1[C@H](CO)[C@H]2C(=O)OC	n
N#Cc1ccc(-c2ccc([C@@H]3[C@@H](CO)N4CCCCN(C(=O)Cc5ccccc5)C[C@H]34)cc2)cc1	n
